# Compound activity as filed in PubChem.
# Anthrax LF prot: Bacillus anthracis LF protease inhibitors, primary screen, biochemical, multiplex microsphere, MLPCN library; Lethal factor (Bacillus anthracis), P15917; multiplex microsphere protease cleavage assay; inhibition, % at 10 µM; 360,000 tested, 0.12% active; AID 588501, 2011; note: plate controls were buffer without enzyme for full effect and enzyme alone for no effect
# Autofluor counter: flagged as autofluorescent in microsphere protease counterscreen; compound autofluorescence counterscreen, microsphere flow cytometry; hits give high values; 360,000 tested, 3.1% active; fluorescence intensity (no concentration beside the values); in the data active = fluorescence intensity above about 16000; inconclusive = no clear call, values can overlap the other calls
# BJeLR lethal: MLPCN primary cell-based screen for lethality selective to Ras in HRASV12 cells; 300,000 tested, 0.17% active; inhibition, % (test concentration not listed); BJeLR (HRASV12) viability, CellTiter-Glo ATP luminescence, 48 h; in the data active = inhibition above about 50%; inconclusive = no clear call, values can overlap the other calls
# BoNT-A LC inh2: BoNT/A light chain protease inhibitors, primary screen, biochemical, flow cytometry, MLPCN library; inhibition, % at 10 µM; 360,000 tested, 0.17% active; Botulinum neurotoxin type A light chain protease (Clostridium botulinum A str. ATCC 3502); multiplex microsphere protease substrate cleavage; note: plate controls were buffer without enzyme for full effect and enzyme alone for no effect
# BoNT F protease: BoNT/F light chain protease inhibitors, primary screen, biochemical, flow cytometry, MLPCN library. Botulinum neurotoxin type F light chain protease (Clostridium botulinum). Multiplex microsphere protease cleavage assay. inhibition, % at 10 µM. 360,000 tested, 0.22% active; in the data active = inhibition above about 35%, passing the limit was not always enough; inconclusive = no clear call, values can overlap the other calls; note: plate controls were buffer without enzyme for full effect and enzyme alone for no effect
# Numbers without * were called inactive; ? = inconclusive; nt = no result given. Hits are enriched below; roughly 3.5% of the tested compounds scored in any of these assays. Cut-off read from the data, not from the text of the source, unless noted: active = inhibition above about 30%; inconclusive = no clear call, values can overlap the other calls; inactive = below that.
SMILES,Anthrax LF prot,Autofluor counter,BJeLR lethal,BoNT-A LC inh2,BoNT F protease
Cc1cccc(NC(=O)c2cccc(N3C(=O)C4C5CCC(C5)C4C3=O)c2)c1C (configuration not stated),-9,18603*,0,?,8
COc1ccc(Cn2nnnc2C(c2cc3ccc(OC)cc3[nH]c2=O)N2CCCCCC2)cc1 (configuration not stated),9,22040*,1,6,2
Cn1ncc2c(N3CCN(c4ccccc4F)CC3)ncnc21,3,16585*,16,?,3
O=C(NCc1ccccc1)C12CC3CC(CC(Cl)(C3)C1)C2,-1,5820,-14,0,-6
CCOC(=O)Cc1[nH]nc2c1C(c1cc(OC)ccc1OC)C(C#N)=C(N)O2 (configuration not stated),0,21991*,-1,-4,-5
CN(C)C(=O)c1ccc(-c2n[nH]c(=O)c3ccccc23)cc1,-2,3345,3,0,-1
COC(=O)N/N=C/c1cc(C)n(-c2ccc(Br)cc2)c1C,31*,4534,-5,-2,?
CSc1nc2n(n1)C(c1cc(Br)ccc1F)C(C(=O)N(C)C)=C(C)N2 (configuration not stated),-6,20105*,11,-2,-4
CC(C)c1noc2ncc(C(=O)c3cc(Cl)cc(Cl)c3O)cc12,-1,3350,0,0,-6
COCCNS(=O)(=O)c1ccc(-c2ccc(C)cc2)cc1,-8,11333,-4,-1,-18
Cc1cc(NC(=O)CSc2nnc(-c3ccncc3)n2Cc2ccccc2)n(-c2ccccc2)n1,-5,3521,1,?,?
COc1cc(OC)c(-c2nc3cnccc3n2C)cc1OC,-1,16895*,0,?,-5
C[C@H]1O[C@@H](O[C@H]2[C@@H](O)C[C@H](O[C@H]3[C@@H](O)C[C@H](O[C@H]4CC[C@@]5(C)[C@H](CC[C@@H]6[C@@H]5C[C@@H](O)[C@]5(C)[C@@H](C7=CC(=O)OC7)CC[C@]65O)C4)O[C@@H]3C)O[C@@H]2C)C[C@H](O)[C@@H]1O,2,5895,102*,0,2
C/C(=N/Nc1ncc(C(F)(F)F)cc1Cl)c1ccncc1,-4,5224,-10,-1,-6
COC(=O)CNC(=O)/C=C/c1ccc(OC)cc1,-6,19785*,-3,0,-1
CC(C)C(NC(=S)Nc1ccccc1)C(=O)O (configuration not stated),1,2212,-12,0,-4
CCOC(=O)Cc1nnc(NC(=O)c2ncn[nH]2)s1,-8,23312*,-1,-2,-2
CC(C)N=Cc1c(O)[nH]c2ccccc12,-2,21450*,-2,-2,-4
O=C(Nc1cccc(Cl)c1Cl)C1CCN(c2ncccn2)CC1,-1,22389*,1,-9,-12
O=C1Nc2ccccc2N(C(=O)c2ccc(-c3ccccc3)cc2)C1c1nc2ccccc2[nH]1 (configuration not stated),-8,4963,nt,7,12
COc1ccc(Br)cc1C1NC(=O)NC(C)=C1C(=O)N(C)C (configuration not stated),-1,5959,-2,-1,-16
C=CCNc1nc(-c2ccccc2)nc(-n2ccnc2)n1,0,18305*,-3,5,8
C[C@@H]1CN([C@@H](C)CO)S(=O)(=O)c2ccc(Br)cc2O[C@@H]1CN(C)C(=O)C1CC1,2,3427,nt,0,-6
CCC(C)NS(=O)(=O)c1ccc(NC(=O)c2c(-c3ccccc3)noc2C)cc1 (configuration not stated),-10,4363,3,-2,-15
Cc1ccc(NC(=S)NCc2cccn2C)cc1,-3,22735*,6,1,-6
SMILES,Anthrax LF prot,Autofluor counter,BJeLR lethal,BoNT-A LC inh2,BoNT F protease
O=C(O)/C=C/C(=O)NCc1cn(-c2ccccc2)nc1-c1cccc(Br)c1,-2,3478,-5,-1,-5
C=CCNc1ncnc2c1ncn2[C@H]1CN(Cc2cccc3ccccc23)C[C@@H](CO)O1,5,3851,nt,0,-2
O=S(=O)(c1ccc2c(c1)C(=NO)c1cc(S(=O)(=O)N3CCCCC3)ccc1-2)N1CCCCC1,2,8957,95*,-1,0
CC1CCc2c(sc(NC(=O)COC(=O)c3ccccc3NCc3ccco3)c2C#N)C1 (configuration not stated),-9,22501*,2,-1,-2
O=C(O)c1nc(N2CCCC2)ncc1Cl,-8,19947*,7,7,10
O=C(Nc1ccc(Cl)cc1)N1CCC(c2nc(-c3cccs3)no2)CC1,-3,24323*,-3,?,-2
CC(C)Oc1ccc(CN2CCC2(C)C(=O)Nc2cccc3cccnc23)cc1 (configuration not stated),4,3474,nt,0,5
O=C(c1sc2ccccc2c1Cl)N(Cc1ccccc1Cl)C1CCS(=O)(=O)C1 (configuration not stated),0,22430*,5,0,2
COC(=O)Nc1sc2c(c1C(=O)NC1CC1)CCCCCC2,-2,16545*,9,0,0
COc1ccc(CS(=O)(=O)CC2(O)CCN(C(=O)c3cccc(C(F)(F)F)c3)CC2)cc1,-1,4258,5,-1,3
Cc1occc1-c1nnc(SCC(=O)Nc2nc(-c3ccccc3)cs2)o1,3,19701*,4,0,-2
